This passage reports PBM binding z-score results from the supplement of paper PMC6555819.

One assay has as its system LXRa:RXRa (NR concentration 270 nM, RXRa partner concentration 90 nM). Kind of assay: PBM binding z-score (relative to random genomic background probes); higher = stronger binding; sequences stand for … in GC…GCGATTGACAGCGTAGAATGAAGG
The essentials:
(§1)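 Custom Agilent 4×180K protein-binding microarrays carried double-stranded probes, each with a 34-nt variable region. These regions held direct-repeat seeds, single-nucleotide variants, half-site ablations and random human genomic background sequences. Ligand-free nuclear receptor dimers were incubated on the arrays for 1 h, antibodies against each partner (one per run) detected binding, and scanned fluorescence was regression-normalized. Binding z-scores take the random background probes as reference.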
Sequence ATATGTAGGTTAGCTGGGGTCATTCACACTAGGC showed a PBM binding z-score of 5.86.

Sequence CGTCCAAGGACAATGCTAGGTCAGTGAAAGCATT showed a PBM binding z-score of 0.187.

In turn, CGAACGAGGTCATGAGTTGATAGCAAATGCCGAT came in with a PBM binding z-score of 5.51.

In the case of AGAATGAGGTCAAGATCAGGGAAACAGAATACAT, the PBM binding z-score turned out to be 5.9.

CGTCCAAGGTTAAGGTCAGTGAAAGAGACTCGAA gave a PBM binding z-score of 3.28.

Take CATACAGGGTCGGCTAGGCCAGAGTAGGGACGGC: the PBM binding z-score amounted to 0.0375.

In turn, CCTACTGGGCCAAAGAGGTCATTGATGCCGATAA returned a PBM binding z-score of 3.88.

The sequence ATATGTAGGTTAGGGTCAGTCAGAAAGTAGGGAA showed a PBM binding z-score of 2.82.

Take AGTCAAAGTTTATCTAGGTAACGTAAGATATGCT: the PBM binding z-score stood at 0.263.

With TAGCCTAGGTCATGCGGGACAGTATAGTGTCGGC, the PBM binding z-score was found to be 2.99.

Take ACTTAAGGGTCAACGAGGTTATAGCACGCGTATA: the PBM binding z-score is 6.42.

With TAGCCTAGTTCATTCAGGGGCCAGTATAGAAAGC, the PBM binding z-score stood at 0.593.

Consider CGAACAAGGTCATCCAGGACAGTGAATACATTGA, for which the PBM binding z-score was determined as 5.83.

As to CGTCCGAGGTCAAGGTCAGTGAAAGAGACTCGAA, the PBM binding z-score worked out at 6.22.

The sequence TAGCCGAGGTCATTCAGGGGCCAGTATAGAAAGC showed a PBM binding z-score of 6.28.

In the case of CCTACTCGGCCAAAAAGGTCATTGATGCCGATAA, the PBM binding z-score stood at 4.55.

CCTTACGGGTCCCTCCAGGTTATAGCATCGGAGT registered a PBM binding z-score of -0.148.

The sequence AACGAAAGGTCGAAGGTGAGTATACCCACCCGAA gave a PBM binding z-score of 3.94.

In another assay the test system is LXRa homodimer (NR concentration 270 nM). The assay is described as above. The essentials:
as §1
For the sequence CGAACGAGGTCATTGACAGGACAGTGAATAGTAA, the PBM binding z-score came to 1.41.

In turn, TCTAGTTGGTCACGGAGGGCACACACGACGGGTA gave a PBM binding z-score of -0.107.

AGAATGAGGTCATTAAGATCAGGGAATTGCGGTC yielded a PBM binding z-score of 2.12.

Sequence CGCACTAGGTCATCCAGGACAGTGAATACATTGA registered a PBM binding z-score of 0.736.

TAGCCTAGGTCATGCGGCCCAGTATAGTGTCGGC showed a PBM binding z-score of 0.125.

As to GATACAGGGTCAGCTACAGGCCAGAGTATGGAAA, the PBM binding z-score was -0.531.

ATCGAAAGGTCGACGCGGTGAGTATACACCGTTT yielded a PBM binding z-score of -0.127.

On to CCTGCTAGGTCATGGTCAGCGAATCTACAGTATG, for which the PBM binding z-score is -0.0156.

Sequence GCTGCTAGGTCAACTGATGGTCACCTAAAGCTCG registered a PBM binding z-score of 0.787.

The sequence CCGACTGGGGCAAGGTCACCATAACGCACAGCCA showed a PBM binding z-score of 0.471.

With TCTCGGAGGACACCAAAGGTCAGAGCTCGACATC, the PBM binding z-score came out at 3.82.

For the sequence AGTCAAAGTGCATCTAGGTAACGTAAGATATGCT, the PBM binding z-score was -0.289.

Sequence CCTACTGGGCCAAAAAGTTCATTGATGCCGATAA returned a PBM binding z-score of 2.92.

In turn, ATTTGTAGGTTACATCCGGGTCATTCAGGCTATG displayed a PBM binding z-score of 2.84.

As to CGAACTAGGTCACCCAGGACAGTGAATACATTGA, the PBM binding z-score is 0.478.

In turn, CGTCCGAGGTCATAGGAGGTCAGTGAAGACAGAT gave a PBM binding z-score of 5.54.

CCTAGTTGTTCAGGAGGTCACACACCGGATATGA registered a PBM binding z-score of 3.87.

As for CGAACTACGTCATCCAGGACAGTGAATACATTGA, the PBM binding z-score was determined as 0.121.

AATAAAGGGTCATCGTAGGCCAGAGTACGCACAG displayed a PBM binding z-score of 3.35.

As for CGTCAAAGTCCAAGGTAACGTAACAGAAAGCAGC, the PBM binding z-score was found to be 0.0661.

As to TAGCCTAGGTCATACAGGGGCCAGTATAGAAAGC, the PBM binding z-score was found to be 0.359.

The sequence CGAACAAGGTCATTGACAGGACAGTGAATAGTAA returned a PBM binding z-score of 1.2.

Turning to ATATGTAGGTTAGCTGGGGTCATTCACACTAGGC, the PBM binding z-score was 3.53.

Sequence CGTCCAAGGACAATGCTAGGTCAGTGAAAGCATT registered a PBM binding z-score of 0.593.

As to CGAACGAGGTCATGAGTTGATAGCAAATGCCGAT, the PBM binding z-score is 0.616.

Sequence AGAATGAGGTCAAGATCAGGGAAACAGAATACAT yielded a PBM binding z-score of 0.974.

CGTCCAAGGTTAAGGTCAGTGAAAGAGACTCGAA returned a PBM binding z-score of 0.367.

The sequence CATACAGGGTCGGCTAGGCCAGAGTAGGGACGGC yielded a PBM binding z-score of -0.58.

In turn, CCTACTGGGCCAAAGAGGTCATTGATGCCGATAA yielded a PBM binding z-score of 2.87.

In the case of ATATGTAGGTTAGGGTCAGTCAGAAAGTAGGGAA, the PBM binding z-score came out at 0.758.

As for AGTCAAAGTTTATCTAGGTAACGTAAGATATGCT, the PBM binding z-score stood at 0.141.

Sequence TAGCCTAGGTCATGCGGGACAGTATAGTGTCGGC came in with a PBM binding z-score of 0.386.

On to ACTTAAGGGTCAACGAGGTTATAGCACGCGTATA, for which the PBM binding z-score turned out to be 1.86.

TAGCCTAGTTCATTCAGGGGCCAGTATAGAAAGC yielded a PBM binding z-score of 0.155.

Sequence CGAACAAGGTCATCCAGGACAGTGAATACATTGA yielded a PBM binding z-score of 1.43.

Regarding CGTCCGAGGTCAAGGTCAGTGAAAGAGACTCGAA, the PBM binding z-score stood at 1.31.

As for TAGCCGAGGTCATTCAGGGGCCAGTATAGAAAGC, the PBM binding z-score was 2.47.

With CCTACTCGGCCAAAAAGGTCATTGATGCCGATAA, the PBM binding z-score was 4.59.

CCTTACGGGTCCCTCCAGGTTATAGCATCGGAGT gave a PBM binding z-score of -0.112.

AACGAAAGGTCGAAGGTGAGTATACCCACCCGAA had a PBM binding z-score of 0.129.

The subject of a further assay is LXRb homodimer (NR concentration 270 nM). The assay is described as above. The method in brief: as §1
The sequence CGAACGAGGTCATTGACAGGACAGTGAATAGTAA showed a PBM binding z-score of 1.44.

With TCTAGTTGGTCACGGAGGGCACACACGACGGGTA, the PBM binding z-score amounted to 0.00573.

The sequence AGAATGAGGTCATTAAGATCAGGGAATTGCGGTC had a PBM binding z-score of 1.68.

Sequence CGCACTAGGTCATCCAGGACAGTGAATACATTGA had a PBM binding z-score of 0.107.

TAGCCTAGGTCATGCGGCCCAGTATAGTGTCGGC: the PBM binding z-score is -0.105.

For the sequence GATACAGGGTCAGCTACAGGCCAGAGTATGGAAA, the PBM binding z-score is -0.596.

Consider ATCGAAAGGTCGACGCGGTGAGTATACACCGTTT, for which the PBM binding z-score came to 0.391.

For CCTGCTAGGTCATGGTCAGCGAATCTACAGTATG, the PBM binding z-score was -0.255.

Sequence GCTGCTAGGTCAACTGATGGTCACCTAAAGCTCG registered a PBM binding z-score of 0.117.

In turn, CCGACTGGGGCAAGGTCACCATAACGCACAGCCA had a PBM binding z-score of -0.792.

As to TCTCGGAGGACACCAAAGGTCAGAGCTCGACATC, the PBM binding z-score is -0.0325.

Sequence AGTCAAAGTGCATCTAGGTAACGTAAGATATGCT returned a PBM binding z-score of -0.415.

CCTACTGGGCCAAAAAGTTCATTGATGCCGATAA showed a PBM binding z-score of -0.369.

For ATTTGTAGGTTACATCCGGGTCATTCAGGCTATG, the PBM binding z-score worked out at 1.83.

In the case of CGAACTAGGTCACCCAGGACAGTGAATACATTGA, the PBM binding z-score was -0.274.

For CGTCCGAGGTCATAGGAGGTCAGTGAAGACAGAT, the PBM binding z-score was 1.19.

The sequence CCTAGTTGTTCAGGAGGTCACACACCGGATATGA gave a PBM binding z-score of 1.61.

On to CGAACTACGTCATCCAGGACAGTGAATACATTGA, for which the PBM binding z-score was -0.033.

AATAAAGGGTCATCGTAGGCCAGAGTACGCACAG: the PBM binding z-score was 2.31.

CGTCAAAGTCCAAGGTAACGTAACAGAAAGCAGC came in with a PBM binding z-score of -0.271.

TAGCCTAGGTCATACAGGGGCCAGTATAGAAAGC yielded a PBM binding z-score of 0.751.

In turn, CGAACAAGGTCATTGACAGGACAGTGAATAGTAA returned a PBM binding z-score of 1.12.

ATATGTAGGTTAGCTGGGGTCATTCACACTAGGC returned a PBM binding z-score of 1.66.

Turning to CGTCCAAGGACAATGCTAGGTCAGTGAAAGCATT, the PBM binding z-score was -0.885.

Sequence CGAACGAGGTCATGAGTTGATAGCAAATGCCGAT had a PBM binding z-score of 0.023.

As to AGAATGAGGTCAAGATCAGGGAAACAGAATACAT, the PBM binding z-score was determined as 1.7.

Regarding CGTCCAAGGTTAAGGTCAGTGAAAGAGACTCGAA, the PBM binding z-score was -0.224.

On to CATACAGGGTCGGCTAGGCCAGAGTAGGGACGGC, for which the PBM binding z-score is -0.356.

The sequence CCTACTGGGCCAAAGAGGTCATTGATGCCGATAA came in with a PBM binding z-score of -0.243.

For ATATGTAGGTTAGGGTCAGTCAGAAAGTAGGGAA, the PBM binding z-score is 1.69.

In turn, AGTCAAAGTTTATCTAGGTAACGTAAGATATGCT displayed a PBM binding z-score of -0.331.

As to TAGCCTAGGTCATGCGGGACAGTATAGTGTCGGC, the PBM binding z-score was -0.0861.

Sequence ACTTAAGGGTCAACGAGGTTATAGCACGCGTATA yielded a PBM binding z-score of 1.21.

On to TAGCCTAGTTCATTCAGGGGCCAGTATAGAAAGC, for which the PBM binding z-score amounted to 0.584.

CGAACAAGGTCATCCAGGACAGTGAATACATTGA had a PBM binding z-score of 1.27.

Sequence CGTCCGAGGTCAAGGTCAGTGAAAGAGACTCGAA displayed a PBM binding z-score of 1.54.

As to TAGCCGAGGTCATTCAGGGGCCAGTATAGAAAGC, the PBM binding z-score was determined as 2.89.

In turn, CCTACTCGGCCAAAAAGGTCATTGATGCCGATAA yielded a PBM binding z-score of 0.927.

On to CCTTACGGGTCCCTCCAGGTTATAGCATCGGAGT, for which the PBM binding z-score is -0.475.

In turn, AACGAAAGGTCGAAGGTGAGTATACCCACCCGAA came in with a PBM binding z-score of 0.37.
